Results: the supplement of paper PMC11732987, “Enantioselective OTUD7B fragment discovery through chemoproteomics screening and high-throughput optimisation” (Communications Chemistry, 2025)

Key:
Assay in all cases: log2 ratio of Biotin-Ahx-Ub-VS probe labelling (fragment/DMSO); higher = less target engagement (more negative = stronger competition), active = hit call of the paper (q ≤ 0.05, log2 ratio ≤ -1)
Conditions in all cases: compound concentration: 200 uM; treatment time: 3 h
ALG13 = target: T1, ALG13 (UniProt Q9NP73)
T1 sequence (whole entry): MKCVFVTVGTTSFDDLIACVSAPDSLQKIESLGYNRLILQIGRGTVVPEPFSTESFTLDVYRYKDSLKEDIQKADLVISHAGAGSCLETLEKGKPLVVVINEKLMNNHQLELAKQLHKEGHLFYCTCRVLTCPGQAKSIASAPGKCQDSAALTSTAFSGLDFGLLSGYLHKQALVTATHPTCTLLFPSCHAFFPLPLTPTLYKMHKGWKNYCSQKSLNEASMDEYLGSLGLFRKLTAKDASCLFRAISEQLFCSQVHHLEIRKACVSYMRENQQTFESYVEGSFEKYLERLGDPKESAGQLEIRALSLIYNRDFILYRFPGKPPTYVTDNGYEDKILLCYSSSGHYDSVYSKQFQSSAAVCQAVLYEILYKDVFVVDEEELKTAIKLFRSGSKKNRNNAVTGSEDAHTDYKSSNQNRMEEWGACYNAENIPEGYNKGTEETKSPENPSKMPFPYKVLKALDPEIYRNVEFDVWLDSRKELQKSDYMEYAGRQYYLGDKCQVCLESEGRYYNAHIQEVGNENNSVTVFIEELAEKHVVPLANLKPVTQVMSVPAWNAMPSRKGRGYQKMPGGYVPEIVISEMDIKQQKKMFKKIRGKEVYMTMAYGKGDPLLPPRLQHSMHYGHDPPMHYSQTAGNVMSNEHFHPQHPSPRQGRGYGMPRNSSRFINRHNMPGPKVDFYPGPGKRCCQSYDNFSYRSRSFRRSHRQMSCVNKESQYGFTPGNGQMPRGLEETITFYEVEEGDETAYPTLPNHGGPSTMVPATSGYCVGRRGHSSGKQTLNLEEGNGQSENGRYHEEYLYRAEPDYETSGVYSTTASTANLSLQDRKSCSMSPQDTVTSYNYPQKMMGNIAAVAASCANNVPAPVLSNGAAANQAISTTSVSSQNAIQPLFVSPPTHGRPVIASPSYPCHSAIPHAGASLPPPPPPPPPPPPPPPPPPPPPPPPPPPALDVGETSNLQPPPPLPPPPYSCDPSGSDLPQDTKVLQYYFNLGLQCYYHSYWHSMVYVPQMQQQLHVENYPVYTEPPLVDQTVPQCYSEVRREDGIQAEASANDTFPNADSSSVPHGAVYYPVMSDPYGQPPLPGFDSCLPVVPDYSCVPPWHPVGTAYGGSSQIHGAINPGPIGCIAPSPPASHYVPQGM
How it was run: (§1)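 Using Biotin-Ahx-Ub-VS at 0.5 µM final for 1 h, DUBs were labelled in HEK293T lysate (495 µg per sample) that had first been treated in triplicate with fragment at 200 µM or vehicle for 3 h. NeutrAvidin enrichment, LysC and trypsin digestion and diaPASEF LC-MS/MS followed. Spectronaut label-free quantities were global-median-normalised. Values are average log2 fragment/vehicle ratios by unpaired t-test, using proteins with ≥2 unique peptides.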

ATXN3 = ATXN3 (UniProt P54252)
How it was run: as §1

BAP1 = target: T2, BAP1 (UniProt Q92560)
T2 sequence (whole entry): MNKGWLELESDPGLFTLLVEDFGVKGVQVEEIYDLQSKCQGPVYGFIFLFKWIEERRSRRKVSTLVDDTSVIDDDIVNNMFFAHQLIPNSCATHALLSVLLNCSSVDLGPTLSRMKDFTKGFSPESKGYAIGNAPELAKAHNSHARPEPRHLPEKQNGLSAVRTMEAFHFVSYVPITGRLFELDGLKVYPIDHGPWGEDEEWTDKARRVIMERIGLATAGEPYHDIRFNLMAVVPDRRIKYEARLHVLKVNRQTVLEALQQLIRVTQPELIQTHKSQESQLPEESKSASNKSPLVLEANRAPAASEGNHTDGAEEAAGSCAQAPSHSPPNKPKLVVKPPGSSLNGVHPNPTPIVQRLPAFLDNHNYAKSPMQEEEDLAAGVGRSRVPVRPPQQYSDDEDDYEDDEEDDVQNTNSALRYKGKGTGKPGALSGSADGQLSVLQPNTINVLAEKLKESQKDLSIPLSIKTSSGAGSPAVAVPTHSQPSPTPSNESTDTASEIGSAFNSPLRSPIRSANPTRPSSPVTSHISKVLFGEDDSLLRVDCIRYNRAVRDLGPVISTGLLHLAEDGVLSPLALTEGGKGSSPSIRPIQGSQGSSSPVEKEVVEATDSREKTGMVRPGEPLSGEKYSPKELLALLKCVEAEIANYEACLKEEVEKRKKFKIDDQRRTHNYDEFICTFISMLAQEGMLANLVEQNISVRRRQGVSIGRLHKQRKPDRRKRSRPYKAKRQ
How it was run: as §1

EIF3F = EIF3F (UniProt O00303)
How it was run: as §1

EIF3H = EIF3H (UniProt O15372)
How it was run: as §1

FAM105A = target: T3, FAM105A (UniProt Q9NUU6)
T3 sequence (whole entry): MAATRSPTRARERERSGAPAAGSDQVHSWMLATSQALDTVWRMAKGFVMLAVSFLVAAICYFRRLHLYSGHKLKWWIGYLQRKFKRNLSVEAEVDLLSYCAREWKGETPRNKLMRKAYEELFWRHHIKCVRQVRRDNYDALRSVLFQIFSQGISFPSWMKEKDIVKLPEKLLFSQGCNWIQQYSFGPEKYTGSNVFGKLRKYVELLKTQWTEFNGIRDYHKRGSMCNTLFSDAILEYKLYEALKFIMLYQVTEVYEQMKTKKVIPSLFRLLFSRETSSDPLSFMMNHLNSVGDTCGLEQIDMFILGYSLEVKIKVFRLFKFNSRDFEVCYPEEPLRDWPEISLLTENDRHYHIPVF
How it was run: as §1

OTUB1 = OTUB1 (UniProt Q96FW1)
How it was run: as §1

OTUD4 = target: T4, OTUD4 (UniProt Q01804)
T4 sequence (whole entry): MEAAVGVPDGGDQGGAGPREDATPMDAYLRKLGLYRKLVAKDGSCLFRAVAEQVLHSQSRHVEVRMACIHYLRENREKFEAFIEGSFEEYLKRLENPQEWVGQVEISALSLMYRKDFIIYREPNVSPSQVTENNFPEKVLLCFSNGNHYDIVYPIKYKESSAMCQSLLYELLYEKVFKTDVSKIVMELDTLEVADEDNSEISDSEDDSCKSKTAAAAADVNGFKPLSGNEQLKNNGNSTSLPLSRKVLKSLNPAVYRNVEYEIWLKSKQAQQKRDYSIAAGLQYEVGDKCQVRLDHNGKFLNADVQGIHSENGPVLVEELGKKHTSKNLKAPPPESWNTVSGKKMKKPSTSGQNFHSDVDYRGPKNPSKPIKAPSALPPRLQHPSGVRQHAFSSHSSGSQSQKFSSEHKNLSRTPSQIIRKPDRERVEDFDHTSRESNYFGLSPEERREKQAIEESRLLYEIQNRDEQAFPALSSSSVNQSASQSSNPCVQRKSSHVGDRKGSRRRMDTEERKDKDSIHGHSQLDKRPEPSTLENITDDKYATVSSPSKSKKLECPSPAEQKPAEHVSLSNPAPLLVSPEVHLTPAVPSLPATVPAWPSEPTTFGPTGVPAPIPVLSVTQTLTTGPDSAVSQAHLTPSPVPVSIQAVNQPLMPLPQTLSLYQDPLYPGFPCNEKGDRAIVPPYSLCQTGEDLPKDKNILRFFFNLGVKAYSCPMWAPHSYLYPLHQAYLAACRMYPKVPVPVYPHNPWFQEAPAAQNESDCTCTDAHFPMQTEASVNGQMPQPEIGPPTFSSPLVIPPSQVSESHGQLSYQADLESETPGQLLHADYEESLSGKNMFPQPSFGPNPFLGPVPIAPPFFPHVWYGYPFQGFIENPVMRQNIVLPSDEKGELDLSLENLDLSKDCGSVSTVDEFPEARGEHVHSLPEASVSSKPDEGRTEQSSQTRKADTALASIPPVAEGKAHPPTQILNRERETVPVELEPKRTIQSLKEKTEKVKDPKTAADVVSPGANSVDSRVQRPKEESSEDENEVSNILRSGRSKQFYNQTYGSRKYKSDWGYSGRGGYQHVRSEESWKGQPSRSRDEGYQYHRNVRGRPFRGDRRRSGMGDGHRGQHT
How it was run: as §1

OTUD5 = target: T5, OTUD5 (UniProt Q96G74)
T5 sequence (whole entry): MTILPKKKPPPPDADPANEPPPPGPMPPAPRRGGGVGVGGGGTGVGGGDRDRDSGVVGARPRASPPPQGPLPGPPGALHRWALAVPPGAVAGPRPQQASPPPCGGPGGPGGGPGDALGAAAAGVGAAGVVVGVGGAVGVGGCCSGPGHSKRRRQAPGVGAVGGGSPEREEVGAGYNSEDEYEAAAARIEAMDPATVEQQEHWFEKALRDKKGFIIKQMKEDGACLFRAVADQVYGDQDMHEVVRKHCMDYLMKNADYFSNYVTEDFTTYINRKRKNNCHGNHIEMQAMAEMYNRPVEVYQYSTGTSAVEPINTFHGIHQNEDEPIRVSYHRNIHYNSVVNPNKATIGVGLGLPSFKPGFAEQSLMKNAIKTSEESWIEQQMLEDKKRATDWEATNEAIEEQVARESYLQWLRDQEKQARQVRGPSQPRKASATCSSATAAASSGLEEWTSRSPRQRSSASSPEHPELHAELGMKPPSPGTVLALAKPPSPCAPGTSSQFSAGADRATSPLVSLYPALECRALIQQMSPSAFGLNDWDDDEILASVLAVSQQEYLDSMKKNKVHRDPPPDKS
How it was run: as §1

Measured: log2 ratio of Biotin-Ahx-Ub-VS probe labelling

Sequence of EIF3F (O00303 whole entry): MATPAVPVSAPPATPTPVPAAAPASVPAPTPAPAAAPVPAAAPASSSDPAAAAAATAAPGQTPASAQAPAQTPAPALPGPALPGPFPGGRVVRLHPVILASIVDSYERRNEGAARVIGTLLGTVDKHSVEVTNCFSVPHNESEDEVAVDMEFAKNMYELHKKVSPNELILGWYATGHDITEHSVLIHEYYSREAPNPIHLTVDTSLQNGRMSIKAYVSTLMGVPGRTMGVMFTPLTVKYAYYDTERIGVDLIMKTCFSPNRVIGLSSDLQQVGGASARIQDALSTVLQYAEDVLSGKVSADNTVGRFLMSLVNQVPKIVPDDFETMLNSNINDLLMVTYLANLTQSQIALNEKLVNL
Sequence of ATXN3 (P54252 whole entry): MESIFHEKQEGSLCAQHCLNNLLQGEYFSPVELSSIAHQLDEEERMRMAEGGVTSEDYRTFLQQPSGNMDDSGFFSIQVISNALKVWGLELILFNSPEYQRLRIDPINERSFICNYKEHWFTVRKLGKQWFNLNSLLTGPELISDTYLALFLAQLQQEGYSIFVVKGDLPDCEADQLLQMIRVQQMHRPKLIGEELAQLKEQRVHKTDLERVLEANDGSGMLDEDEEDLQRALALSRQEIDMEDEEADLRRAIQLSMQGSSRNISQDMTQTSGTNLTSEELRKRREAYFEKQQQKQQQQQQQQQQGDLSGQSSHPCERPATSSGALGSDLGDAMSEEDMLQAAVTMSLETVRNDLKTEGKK
Sequence of OTUB1 (Q96FW1 whole entry): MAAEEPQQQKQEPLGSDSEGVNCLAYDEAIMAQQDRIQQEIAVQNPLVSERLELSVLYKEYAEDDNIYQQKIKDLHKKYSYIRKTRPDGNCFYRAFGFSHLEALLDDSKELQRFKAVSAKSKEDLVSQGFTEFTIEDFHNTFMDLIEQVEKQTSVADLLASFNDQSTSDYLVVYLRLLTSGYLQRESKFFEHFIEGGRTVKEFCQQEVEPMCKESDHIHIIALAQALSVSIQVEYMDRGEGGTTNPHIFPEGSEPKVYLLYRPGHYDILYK
Sequence of EIF3H (O15372 whole entry): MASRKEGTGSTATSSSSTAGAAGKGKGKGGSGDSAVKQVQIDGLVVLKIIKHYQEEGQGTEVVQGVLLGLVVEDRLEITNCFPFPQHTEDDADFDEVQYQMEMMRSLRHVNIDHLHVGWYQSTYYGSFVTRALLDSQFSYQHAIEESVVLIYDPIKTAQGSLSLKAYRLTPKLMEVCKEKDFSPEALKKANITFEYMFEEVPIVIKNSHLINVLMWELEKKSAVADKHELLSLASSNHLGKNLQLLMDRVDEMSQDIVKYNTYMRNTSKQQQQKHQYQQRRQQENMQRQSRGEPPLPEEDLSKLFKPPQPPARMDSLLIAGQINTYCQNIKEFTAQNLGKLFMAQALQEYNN

Cl.O=C(CCl)N1CCC(Cc2nccs2)C1 (centres undefined)
inactive: ALG13 0.0161 | ATXN3 -0.494 | BAP1 -0.428 | EIF3F -0.176 | EIF3H 0.0343 | FAM105A -0.0526 | OTUB1 -0.388 | OTUD4 -0.386 | OTUD5 -0.302
